Assay [1] relates to PKN3. Also noted: species or system human, MV4-11 + K-562 + COLO205 + SK-N-BE2 + OVCAR-8. The note with it: read-out: apparent Kd, n = 1.
Assay [2] has as its system PKN3. The note with it: hek293t cells.
In another assay the test system is AAK1. Also noted: species or system human, MV4-11 + K-562 + COLO205 + SK-N-BE2 + OVCAR-8. Particulars: read-out: apparent Kd, n = 1.
Another assay has as its system BMP2K. Also on record: species or system human, MV4-11 + K-562 + COLO205 + SK-N-BE2 + OVCAR-8. Particulars: read-out: apparent Kd, n = 1.
Another assay deals with CLK1. Also on record: species or system human, MV4-11 + K-562 + COLO205 + SK-N-BE2 + OVCAR-8. Particulars: read-out: apparent Kd, n = 1.
The next assay relates to CLK4. Also noted: species or system human, MV4-11 + K-562 + COLO205 + SK-N-BE2 + OVCAR-8. The note with it: read-out: apparent Kd, n = 1.
In a further assay the test system is CSNK2A1;CSNK2A3. Also on record: species or system human, MV4-11 + K-562 + COLO205 + SK-N-BE2 + OVCAR-8. Particulars: read-out: apparent Kd, n = 1.
In another assay the test system is CSNK2A2. Also noted: species or system human, MV4-11 + K-562 + COLO205 + SK-N-BE2 + OVCAR-8. Particulars: read-out: apparent Kd, n = 1.
The next assay deals with FLT3. Also on record: species or system human, MV4-11 + K-562 + COLO205 + SK-N-BE2 + OVCAR-8. The note with it: read-out: apparent Kd, n = 1.
A further assay has as its system FLT4. Also noted: species or system human, MV4-11 + K-562 + COLO205 + SK-N-BE2 + OVCAR-8. The note with it: read-out: apparent Kd; compound concentrations:100 nM and 1000 nM (sheet 'Samples'); n = 1.
Another assay relates to GAK. Also noted: species or system human, MV4-11 + K-562 + COLO205 + SK-N-BE2 + OVCAR-8. Particulars: read-out: apparent Kd; compound concentrations:100 nM and 1000 nM (sheet 'Samples'); n = 1.
The subject of another assay is GSK3A. Also on record: species or system human, MV4-11 + K-562 + COLO205 + SK-N-BE2 + OVCAR-8. Particulars: read-out: apparent Kd, n = 1.
The test system of a further assay is GSK3B. Also on record: species or system human, MV4-11 + K-562 + COLO205 + SK-N-BE2 + OVCAR-8. The note with it: read-out: apparent Kd, n = 1.
Another assay relates to MELK. Also noted: species or system human, MV4-11 + K-562 + COLO205 + SK-N-BE2 + OVCAR-8. Particulars: read-out: apparent Kd, n = 1.
The subject of the next assay is NUAK1. Also on record: species or system human, MV4-11 + K-562 + COLO205 + SK-N-BE2 + OVCAR-8. Particulars: read-out: apparent Kd, n = 1.
The next assay concerns PAK4. Also noted: species or system human, MV4-11 + K-562 + COLO205 + SK-N-BE2 + OVCAR-8. The note with it: read-out: apparent Kd, n = 1.
The test system of another assay is PKN1. Also noted: species or system human, MV4-11 + K-562 + COLO205 + SK-N-BE2 + OVCAR-8. The note with it: read-out: apparent Kd, n = 1.
A further assay addresses Q6ZSR9 (human, UniProt Q6ZSR9). Also noted: species or system MV4-11 + K-562 + COLO205 + SK-N-BE2 + OVCAR-8. Particulars: read-out: apparent Kd, n = 1.
The subject of another assay is RET. Also noted: species or system human, MV4-11 + K-562 + COLO205 + SK-N-BE2 + OVCAR-8. Particulars: read-out: apparent Kd, n = 1.
The next assay deals with SIK2. Also on record: species or system human, MV4-11 + K-562 + COLO205 + SK-N-BE2 + OVCAR-8. Particulars: read-out: apparent Kd, n = 1.
The mark [3] stands for this setting: compound concentrations:100 nM and 1000 nM (sheet 'Samples').

Where two headings read alike, the source gives them in different places.

The source of these data is publication PMC11062922 (Nature Chemical Biology, 2023).
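Throughout, for IC50: NanoBRET target engagement in HEK293T cells transiently expressing full-length PKN3 with C-terminal NanoLuc, displacement of fluorescent tracer K5 (500 nM), BRET read after 2 h equilibration at 37 °C.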

Sequence of Q6ZSR9 (Q6ZSR9 whole entry, looked up): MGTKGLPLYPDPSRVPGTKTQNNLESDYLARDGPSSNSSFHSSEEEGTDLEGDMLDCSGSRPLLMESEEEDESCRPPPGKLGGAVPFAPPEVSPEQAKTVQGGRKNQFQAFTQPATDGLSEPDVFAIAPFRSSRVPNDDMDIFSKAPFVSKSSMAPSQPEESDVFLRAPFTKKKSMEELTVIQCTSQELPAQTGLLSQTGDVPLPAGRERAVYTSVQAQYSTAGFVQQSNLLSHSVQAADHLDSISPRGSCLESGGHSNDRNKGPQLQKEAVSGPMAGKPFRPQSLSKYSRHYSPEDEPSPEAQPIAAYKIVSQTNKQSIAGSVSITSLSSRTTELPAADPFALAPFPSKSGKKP

Take `Cl.ON=C1CCc2cc(-c3nc(C4CCNCC4)[nH]c3-c3ccncc3)ccc21` [SB-614067-R]: in the assay on PKN3 [1] (setting [3]), the potency estimated from few doses was 0.125 µM. Further, the IC50 amounted to 22.9 µM in the assay with PKN3 [2] (read-out: Average, SD, n = 4); 19.1 µM with PKN3 [2] (read-out: Rep 1); 20.6 µM in the assay with PKN3 [2] (read-out: Rep 2); 50.1 µM in the assay on PKN3 [2] (read-out: Rep 3); 1.84 µM in the assay on PKN3 [2] (read-out: Rep 4).

As for `Cl.Cl.NCC(C(=O)Nc1cc(Br)c(-c2ccnc3[nH]ccc23)s1)c1ccccc1.NCC(C(=O)Nc1cc(Br)c(-c2ccnc3[nH]ccc23)s1)c1ccccc1` (stereo not drawn) [GSK1269851A], the potency estimated from few doses in the assay with AAK1 (setting [3]) was 0.0844 µM; in the assay on BMP2K (setting [3]) it was 0.126 µM; with CLK1 (setting [3]) it was 0.449 µM; in the assay on CLK4 (setting [3]), 1.07 µM; in the assay on CSNK2A1;CSNK2A3 (setting [3]), 0.861 µM; with CSNK2A2 (setting [3]) it was 1.13 µM. The potency estimated from few doses with FLT3 (setting [3]) is 1.45 µM; in the assay on FLT4, 1.23 µM; in the assay with GAK it was 0.063 µM; with GSK3A (setting [3]) it was 0.109 µM; in the assay with GSK3B (setting [3]) it was 0.417 µM; in the assay on MELK (setting [3]) it was 2.32 µM. For the same molecule, the potency estimated from few doses with NUAK1 (setting [3]) was 1.2 µM; in the assay on PAK4 (setting [3]), 0.736 µM; in the assay on PKN1 (setting [3]), 1.33 µM; in the assay on PKN3 [1] (setting [3]), 0.863 µM; with Q6ZSR9 (setting [3]) it was 0.0544 µM; with RET (setting [3]), 0.539 µM. In addition, the potency estimated from few doses in the assay with SIK2 (setting [3]) is 0.751 µM.

For `CSc1c(C2=C(c3cn(C)c4ccccc34)C(=O)NC2=O)c2ccccc2n1C` [RO0317340-000], the potency estimated from few doses in the assay with AAK1 (compound concentrations: 100 nM and 1000 nM (sheet 'Samples'), CATDS: 1) was 1.17 µM.

With `Fc1ccc(-c2c(-c3ccncc3)[nH]c3cccnc23)cc1` [RO1153853-000], in the assay with PKN3 [1] (compound concentrations: 100 nM and 1000 nM (sheet 'Samples'), CATDS: 0.27237296502427), the potency estimated from few doses was 0.0558 µM. Besides, the IC50 in the assay with PKN3 [2] (read-out: Average, SD, n = 4) was found to be 2.36 µM; with PKN3 [2] (read-out: Rep 1), 8.03 µM; with PKN3 [2] (read-out: Rep 2), 0.951 µM; with PKN3 [2] (read-out: Rep 3), 0.164 µM; in the assay on PKN3 [2] (read-out: Rep 4), 0.295 µM.

As for `CCn1c(-c2nonc2N)nc2c(C#CC(C)(C)O)nc(O[C@@H](CN)c3ccccc3)cc21.O=C(O)C(F)(F)F` [GSK1007102B], the potency estimated from few doses was 0.0673 µM with AAK1 (setting [3]); 0.355 µM with BMP2K (setting [3]); 0.0461 µM in the assay with GSK3A (setting [3]); 0.0405 µM with GSK3B (setting [3]); 1.04 µM with MELK (setting [3]); 0.0398 µM in the assay on PAK4 (setting [3]). The potency estimated from few doses in the assay on PKN1 (setting [3]) is 0.0376 µM; in the assay with PKN3 [1] (setting [3]), 0.00206 µM; in the assay with Q6ZSR9 (setting [3]), 0.111 µM; in the assay with RET (setting [3]), 1.25 µM.

On to `Nc1nc(Nc2ccccc2)cc(-c2ccc3c(N)n[nH]c3c2)n1` [GSK2225749A], for which the potency estimated from few doses in the assay with AAK1 (setting [3]) was 0.13 µM; in the assay on BMP2K (setting [3]), 0.554 µM; with MELK (setting [3]) it was 0.823 µM; with Q6ZSR9 (setting [3]), 0.125 µM.

With `COc1ccc(Nc2nccc(-c3ccc(NC(=O)c4cc5cc(F)ccc5[nH]4)cc3)n2)cc1` [GSK1229496A], the potency estimated from few doses with AAK1 (compound concentrations: 100 nM and 1000 nM (sheet 'Samples'), CATDS: 0.25032000609497101) was 1.83 µM.

For `CN(C)CCNC(=O)Nc1ccc(N(C)c2ccnc(Nc3ccc(CS(C)(=O)=O)cc3)n2)cc1.Cl` [GW830900A], the potency estimated from few doses in the assay on AAK1 (setting [3]) is 0.82 µM; in the assay on BMP2K (setting [3]) it was 1.22 µM; in the assay on FLT3 (setting [3]) it was 0.0399 µM; in the assay with FLT4, 1.24 µM; with GAK, 1.45 µM; in the assay with NUAK1 (setting [3]), 1.75 µM. Moreover, in the assay with Q6ZSR9 (setting [3]), the potency estimated from few doses is 0.939 µM.

Regarding `CCN(CC)Cc1ccc(Nc2nccc(-c3cnn4ncccc34)n2)cc1` [GW780056X], the potency estimated from few doses with AAK1 (compound concentrations: 100 nM and 1000 nM (sheet 'Samples'), CATDS: 2.17265123337868E-2) was 1.01 µM; with BMP2K (compound concentrations: 100 nM and 1000 nM (sheet 'Samples'), CATDS: 1.8132469854257299E-2) it was 1.95 µM; with CLK1 (compound concentrations: 100 nM and 1000 nM (sheet 'Samples'), CATDS: 3.2985166948547001E-2) it was 0.346 µM; with CLK4 (compound concentrations: 100 nM and 1000 nM (sheet 'Samples'), CATDS: 3.0818268189282499E-2), 0.403 µM; with CSNK2A2 (compound concentrations: 100 nM and 1000 nM (sheet 'Samples'), CATDS: 1.97839070790959E-2) it was 1.38 µM; with FLT3 (compound concentrations: 100 nM and 1000 nM (sheet 'Samples'), CATDS: 9.2784316233310501E-2) it was 0.0488 µM. Besides, the potency estimated from few doses was 0.616 µM with GSK3A (compound concentrations: 100 nM and 1000 nM (sheet 'Samples'), CATDS: 2.5871712918447001E-2); 0.798 µM in the assay with GSK3B (compound concentrations: 100 nM and 1000 nM (sheet 'Samples'), CATDS: 2.3506229340690101E-2); 0.0116 µM with NUAK1 (compound concentrations: 100 nM and 1000 nM (sheet 'Samples'), CATDS: 0.242637090604084); 0.971 µM in the assay with Q6ZSR9 (compound concentrations: 100 nM and 1000 nM (sheet 'Samples'), CATDS: 2.1989322106712401E-2).

As to `CS(=O)(=O)Nc1ccc(-c2ccnc3[nH]ccc23)cc1` [GSK993273A], the potency estimated from few doses in the assay on AAK1 (setting [3]) is 1.89 µM; with BMP2K (setting [3]), 2 µM; in the assay with CLK1 (setting [3]) it was 1.11 µM; in the assay on CLK4 (setting [3]) it was 1.44 µM; with Q6ZSR9 (setting [3]), 2.01 µM.

As to `O=C(O)C(F)(F)F.O=c1[nH]ccc2nc(N[C@@H]3CCNC3)nc(Nc3ccc4c(c3)S(=O)(=O)CC4)c12` [GSK2181306A], the potency estimated from few doses in the assay on AAK1 (compound concentrations: 100 nM and 1000 nM (sheet 'Samples'), CATDS: 1.0213142208507E-2) is 0.8 µM; with BMP2K (compound concentrations: 100 nM and 1000 nM (sheet 'Samples'), CATDS: 1.9243702463248E-2), 0.19 µM; in the assay on CLK4 (compound concentrations: 100 nM and 1000 nM (sheet 'Samples'), CATDS: 8.1810149624153006E-3), 1.76 µM; in the assay with CSNK2A1;CSNK2A3 (compound concentrations: 100 nM and 1000 nM (sheet 'Samples'), CATDS: 0.112951755046268), 0.0113 µM; with CSNK2A2 (compound concentrations: 100 nM and 1000 nM (sheet 'Samples'), CATDS: 0.17006619432900399), 0.00646 µM; in the assay with FLT3 (compound concentrations: 100 nM and 1000 nM (sheet 'Samples'), CATDS: 8.5928839760778392E-3), 1.43 µM. For the same molecule, the potency estimated from few doses in the assay with GSK3A (compound concentrations: 100 nM and 1000 nM (sheet 'Samples'), CATDS: 1.81293399995681E-2) is 0.213 µM; in the assay with GSK3B (compound concentrations: 100 nM and 1000 nM (sheet 'Samples'), CATDS: 1.53717620719534E-2) it was 0.296 µM; with MELK (compound concentrations: 100 nM and 1000 nM (sheet 'Samples'), CATDS: 8.8391559742386702E-3), 1.29 µM; in the assay with NUAK1 (compound concentrations: 100 nM and 1000 nM (sheet 'Samples'), CATDS: 6.4011411937308901E-2), 0.0259 µM; in the assay with PAK4 (compound concentrations: 100 nM and 1000 nM (sheet 'Samples'), CATDS: 3.0355378859093798E-2), 0.085 µM; in the assay on PKN1 (compound concentrations: 100 nM and 1000 nM (sheet 'Samples'), CATDS: 8.6733801464620904E-3), 1.38 µM. The potency estimated from few doses with Q6ZSR9 (compound concentrations: 100 nM and 1000 nM (sheet 'Samples'), CATDS: 1.2146463936907201E-2) is 0.503 µM; in the assay on RET (compound concentrations: 100 nM and 1000 nM (sheet 'Samples'), CATDS: 2.5699150815533801E-2) it was 0.113 µM; in the assay on SIK2 (compound concentrations: 100 nM and 1000 nM (sheet 'Samples'), CATDS: 1.23582822640132E-2), 0.483 µM.
